{"source": "PubChem BioAssay", "data": [{"assay": "binders from COS7 lysate, DM2A8 probe, primary screen, torsin A project, cell lysate, small-molecule microarray, fluorescence 635/667 (AID 1065)", "conditions": "higher = more signal, COS7 lysate expressing mutant human TOR1A", "values": [{"compound": "Cc1ccc(S[C@]2(C(=O)NCc3ccccc3)CC(=O)N(Cc3ccccc3)[C@@H]2c2ccc(CO)cc2)cc1", "composite z-score": -0.443}, {"compound": "C=C(C(=O)CC[C@H](OC(C)=O)c1ccc(OCCO)cc1)C(C)C", "composite z-score": 0.194}, {"compound": "Cc1ccc(S[C@]2(C(=O)NCC(C)C)CC(=O)N(Cc3ccccc3)[C@@H]2c2ccc(CO)cc2I)cc1", "composite z-score": 0.0315}, {"compound": "O=C1N(CCS(=O)(=O)c2ccccc2)c2ccccc2C[C@@]12COC(c1ccc(OCCCO)cc1)=N2", "composite z-score": 0.858}, {"compound": "CCOC(=O)C[C@H]1[C@H](OC(=O)c2ccc(-c3ccccc3)cc2)[C@@H](NC(=O)Cc2ccc(OC)cc2)c2cc(OCCCO)ccc2N1C(=O)c1ccc2ccccc2n1", "composite z-score": -0.188}, {"compound": "C=CCNC(=O)[C@@H]1[C@H]2C(=O)O[C@H](c3ccccc3)[C@H](c3ccccc3)N2[C@H](c2ccc(OCCO)cc2)[C@@]12C(=O)Nc1ccccc12", "composite z-score": 0.0949}, {"compound": "COCCOC(=O)N1C(=O)[C@@]2(c3cc(C#CCNC(N)=O)ccc31)[C@H](c1ccccc1OCCO)N1[C@H](c3ccccc3)[C@H](c3ccccc3)OC(=O)[C@H]1[C@@H]2C(N)=O", "composite z-score": 0.092}, {"compound": "COC(=O)[C@@]1(Cc2ccc(F)cc2)[C@H]2c3cc(C(=O)N4CCCC4)n(Cc4cccc5ccccc45)c3C[C@H]2CN1C(=O)c1ccccc1", "composite z-score": 0.312}, {"compound": "CC(C)CNC(=O)[C@@]1(c2ccc([N+](=O)[O-])cc2)CC(=O)N(CC23CC4CC(CC(C4)C2)C3)[C@@H]1c1ccc(CO)cc1", "composite z-score": 1.83}, {"compound": "CC1=C2[C@@H](CCc3ccccc3)OB(O)C[C@@H]2n2c(=O)n(-c3ccccc3)c(=O)n2C1", "composite z-score": -0.214}]}]}
